Source: ChEMBL document CHEMBL3988442, “University of Dundee, Small-Polar-MMV Screening Library” (2021)

These compounds were tested against T1, Aspartate--tRNA(Asp/Asn) ligase (Mycobacterium tuberculosis (strain ATCC 25618 / H37Rv)) (UniProt P9WFW3) (assay: Assay for Asp RNA synthetase-1 from Mycobacterium tuberculosis). Details: 30 µM.
T1 sequence (whole entry): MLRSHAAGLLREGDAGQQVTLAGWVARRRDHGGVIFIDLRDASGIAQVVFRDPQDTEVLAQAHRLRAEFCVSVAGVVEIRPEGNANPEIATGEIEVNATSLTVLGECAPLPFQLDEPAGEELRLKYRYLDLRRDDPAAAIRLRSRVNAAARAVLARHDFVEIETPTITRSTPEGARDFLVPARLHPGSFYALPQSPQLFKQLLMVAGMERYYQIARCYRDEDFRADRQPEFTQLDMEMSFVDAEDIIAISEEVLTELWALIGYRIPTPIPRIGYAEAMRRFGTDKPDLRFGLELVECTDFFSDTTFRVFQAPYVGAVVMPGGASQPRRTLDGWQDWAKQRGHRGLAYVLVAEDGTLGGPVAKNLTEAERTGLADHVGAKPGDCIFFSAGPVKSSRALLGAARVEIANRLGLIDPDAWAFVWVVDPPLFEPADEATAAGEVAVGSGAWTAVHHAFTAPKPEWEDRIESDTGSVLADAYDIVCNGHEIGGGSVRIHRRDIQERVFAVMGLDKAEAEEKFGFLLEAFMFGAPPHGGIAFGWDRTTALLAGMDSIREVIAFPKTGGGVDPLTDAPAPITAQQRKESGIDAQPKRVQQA
Format: functional
Design: scale not given: in the data most compounds retested in dose-response had high values

Which Percent Effect does the source give for `CCn1cnnc1CNC(=O)NCC(c1cccs1)N1CCCC1` (stereo not given) here?
The Percent Effect was -1.91%.

Which Percent Effect does the source give for `COc1cccc(CNc2cnn(C)c(=O)c2Cl)c1` here?
The Percent Effect was -6.1%.

`CNC(=O)C1Cn2ccnc2C2(CCN(CCF)CC2)O1` (stereo not given) was tested. Which Percent Effect did it give?
The Percent Effect was 2.17%.

With `Cn1cnc2c1C(COCc1cccnc1)N(Cc1ccccn1)CC2` (stereo not given) as the compound, how does the Percent Effect read?
Its Percent Effect is 2.65%.

With `Cc1noc(C(C)C)c1C(=O)N1CCOCC1CC(=O)c1ccco1` (stereo not given) as the compound, how does the Percent Effect read?
The Percent Effect was 2.61%.

`O=C1NCCN(CC2CC2)C12CCN(Cc1ccc3c(c1)OCO3)CC2` was tested. Which Percent Effect did it give?
The Percent Effect was 11.3%.

How did the Percent Effect turn out when `CC(=O)N1CCOC(c2cc(N3CC(O)C3)nc(C)n2)C1` (stereo not given) was run?
Its Percent Effect is -3.6%.

`O=C(NCC(=O)N1CCCCC1)c1ccoc1` was tested. Which Percent Effect did it give?
Its Percent Effect is 6.71%.

For `Cc1nccc([C@H]2C[C@@H]3CCN(S(=O)(=O)N(C)C)C[C@H]3O2)n1`, which Percent Effect is on record?
Its Percent Effect is 1.71%.

`CC(=O)c1cccc(OCCCC(=O)N(C)CCc2ccncc2)c1` was tested. Which Percent Effect did it give?
The Percent Effect was -0.591%.

With `O=C1COc2ccc(C(=O)NS(=O)(=O)c3ccc(F)cc3F)cc2N1` as the compound, how does the Percent Effect read?
Its Percent Effect is 0.0843%.

`CCO[C@@H]1CCN(C(=O)c2ccc[nH]2)[C@@H]1Cc1cnn(C)c1` was tested. Which Percent Effect did it give?
Its Percent Effect is -1.78%.

How did the Percent Effect turn out when `CC(C)C1CN(C(=O)c2ccc(N3CCCC3)nc2)CCS1` (stereo not given) was run?
The Percent Effect was 12.9%.

`Cc1nc(-c2ccccc2)sc1C(=O)NCCNc1ncccn1` was tested. Which Percent Effect did it give?
The Percent Effect was -2.89%.

With `Cc1ccc(N2CC[C@H](OCC3CC3)[C@@H]2Cc2cnn(C)c2)nn1` as the compound, how does the Percent Effect read?
The Percent Effect was 2.69%.

Which Percent Effect does the source give for `CSCCC(=O)N1CCCC1c1ccsc1` (stereo not given) here?
Its Percent Effect is 2.62%.

For `CCc1nnc2n1CCN(C(=O)CN(C)Cc1ccccc1)C2`, which Percent Effect is on record?
Its Percent Effect is -3.23%.

How did the Percent Effect turn out when `O=C(Nc1nncs1)NC1CCc2ccccc21` (stereo not given) was run?
Its Percent Effect is 1.46%.

For `Cc1cc(C(=O)N2CCc3nnc(N)cc3C2)c(C)n1C1CC1`, which Percent Effect is on record?
Its Percent Effect is 7.93%.

For `CCc1nnc2n1CCN(C(=O)c1ccc3nc(C)c(C)nc3c1)C2`, which Percent Effect is on record?
Its Percent Effect is -2.42%.

How did the Percent Effect turn out when `Cc1nc(C2CCCN2C(=O)c2ccccc2)ncc1C(N)=O` (stereo not given) was run?
Its Percent Effect is -3.02%.

How did the Percent Effect turn out when `Cc1nc(C)n(CC2CCCN2Cc2nc(N)c3ccccc3n2)n1` (stereo not given) was run?
The Percent Effect was -1.84%.

`Cc1cnn(CC2CN(c3ncnc4ccccc34)CCO2)c1` (stereo not given) was tested. Which Percent Effect did it give?
Its Percent Effect is -7%.

`CCC(=O)NC1CCN(c2cccc(CC)c2)CC1` was tested. Which Percent Effect did it give?
The Percent Effect was 1.79%.

`CNC(=O)[C@H]1C[C@@H]2CN(C(=O)Nc3ccc(F)cc3)C[C@H]1O2` was tested. Which Percent Effect did it give?
The Percent Effect was -1.56%.

How did the Percent Effect turn out when `CCc1nnc2n1CCN(Cc1ccc3c(c1)OCCO3)C2` was run?
The Percent Effect was 4.98%.

For `CCCNC(=O)c1sccc1N(C)S(=O)(=O)c1ccc(Cl)cc1`, which Percent Effect is on record?
Its Percent Effect is 12.9%.

Which Percent Effect does the source give for `O=C(Nc1ccnc(OC2CCOC2)c1)C1CCC1` (stereo not given) here?
Its Percent Effect is -4.32%.

How did the Percent Effect turn out when `CC(NC(=O)NCCn1ccnc1)c1ccc2c(c1)NC(=O)CO2` (stereo not given) was run?
Its Percent Effect is 0.942%.

`CCOC(=O)N1CCN(Cc2ccc(OCc3nccn3C)cc2)CC1` was tested. Which Percent Effect did it give?
Its Percent Effect is -4.7%.

Which Percent Effect does the source give for `CCc1cnc(CN(C)C2CCN(CCc3cccs3)C2)o1` (stereo not given) here?
Its Percent Effect is 2.92%.

`Cc1cc(CNc2ccc(C(=O)N3CCCC(C)C3)cc2C)no1` (stereo not given) was tested. Which Percent Effect did it give?
The Percent Effect was -2.25%.

How did the Percent Effect turn out when `CCO[C@@H]1CC[C@H]2[C@H]1OCCN2C(=O)C1CCOCC1` was run?
Its Percent Effect is -5.84%.

`CS(=O)(=O)N1CCC(c2nnc3ccc(C(=O)N4CCCC4)cn23)C1` (stereo not given) was tested. Which Percent Effect did it give?
The Percent Effect was 2%.

For `c1ccc(Oc2cc(CNCC3CNc4ccnn4C3)ccn2)cc1` (stereo not given), which Percent Effect is on record?
The Percent Effect was -8.46%.

Which Percent Effect does the source give for `CC(C)c1nc(C2CCCN(C(=O)CCCn3cncn3)C2)no1` (stereo not given) here?
Its Percent Effect is 9.5%.

How did the Percent Effect turn out when `FC1(F)CCN(Cc2cccnc2)CC12CCN(c1ccccn1)C2` (stereo not given) was run?
Its Percent Effect is 1.91%.

`CN(C)c1ccc(CCCNC(=O)Nc2ccc(C#N)cc2)cc1` was tested. Which Percent Effect did it give?
The Percent Effect was -1.77%.

With `CN(Cc1cnn(C)c1)C(=O)NC1CCN(Cc2ccccn2)CC1` as the compound, how does the Percent Effect read?
The Percent Effect was 5.83%.

Which Percent Effect does the source give for `COCCC(=O)N1CCN(C)c2ncccc2C1` here?
Its Percent Effect is 4.52%.
